# Reference: PubChem BioAssay (Tox21)
# Records with an inconclusive call do not appear. Activity calls are given as the source filed them. Unless noted, calls follow the shape of the dose curve; as a rule, active = well fitted cell-killing curve with a large enough effect in the repeat runs; inconclusive = weak or mixed curves, or effect the other way; inactive = no such curve, though single readings can be large or run the other way.
# Test: qHTS assay to identify small molecule antagonists of the vitamin D receptor (VDR) signaling pathway - cell viability counter screen (AID 743225); also: nearly all actives have a fitted effect of over 50% in size
# Details: VDR-bla HEK293T viability, CellTiter-Glo luminescence, 16 h; series mostly up to 61 µM; viability change, negative = cytotoxic: at the top concentration
# Method in brief: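 Read-out: CellTiter-Glo luminescence measured 30 min after reagent addition at room temperature. Cells were VDR-bla HEK 293T exposed 16 h at 37C, 5% CO2, to compound with 3 nM final calcitriol agonist.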
# % is scaled to controls: 0 for no effect and ±100 for the full control effect.
row,Compound,"viability change, negative = cytotoxic"
1,Cc1ccc(N)cc1[N+](=O)[O-],0% [at 78.8 µM] (inactive)
2,C=CCOCC(O)CS(=O)(=O)O (configuration not stated),4.09% [at 78.8 µM] (inactive)
3,COc1cccc(OC)c1,0.421% (inactive)
4,CC(=O)NC(Cc1ccccc1)C(=O)O (configuration not stated),0.992% (inactive)
5,CC(C)[C@H](N)C(=O)OCCOCn1cnc2c(=O)[nH]c(N)nc21,-6.59% (inactive)
6,CCCCCCCCCCCCCCC,25.1% (inactive)
7,CCCCCC[C@@H](CCC)C(=O)O,0.496% (inactive)
8,CC(=O)OC(C)(C)C,10.8% (inactive)
9,C=C(C)C1CC=C(C)C(O)C1 (configuration not stated),5.31% [at 78.8 µM] (inactive)
10,CCCCCCCCCCCCCCCCCCOCC(O)CO (configuration not stated),0.51% (inactive)
11,O=C(O)/C=C/c1ccc(Cn2ccnc2)cc1,8.18% (inactive)
12,CC(=O)CCc1ccc(O)cc1,-6.14% (inactive)
13,C1CCCCCCCCCCC1,-9.62% [at 28.5 µM] (inactive)
14,COC(=O)CCCCCCCCC(=O)OC,-10.9% [at 78.8 µM] (inactive)
15,OCC(O)[C@@H](O)[C@H](O)[C@H](O)CO[C@H]1O[C@H](CO)[C@@H](O)[C@H](O)[C@H]1O (some centres not stated),6.34% (inactive)
16,CC(C)(C)C(=O)/C=C/c1ccc(Cl)cc1,8.42% (inactive)
17,COC(=O)[C@H]1[C@H]2C[C@@H]3c4[nH]c5cc(OC)ccc5c4CCN3C[C@H]2C[C@@H](OC(=O)COc2ccc(OC)cc2)[C@@H]1OC,-20.4% (inactive)
18,CCCCOCC(C)OCC(C)O (configuration not stated),-27.9% [at 78.8 µM] (inactive)
19,CC(C)(C)OC(=O)N1C[C@@H](F)C[C@H]1C(=O)O,4.73% [at 78.8 µM] (inactive)
20,NC(=O)c1ncn([C@@H]2O[C@H](CO)[C@@H](O)[C@H]2O)c1N,-1.8% (inactive)
21,CC(C)c1ccc2oc3nc(N)c(C(=O)O)cc3c(=O)c2c1,2.9% (inactive)
22,C/C=C1\C(=O)C[C@H]2[C@@H]3CCC4=CC(=O)CC[C@]4(C)[C@H]3CC[C@]12C,-14.1% (inactive)
23,Cc1nc(-c2ccc(OCC(C)C)c(C#N)c2)sc1C(=O)O,7.41% (inactive)
24,CCCCCCCCN(C)CCCCCCCC,-8.94% [at 78.8 µM] (inactive)
25,CCC(=O)Nc1cccc(N)c1,-23.9% (inactive)
26,COC[C@H](c1ccc(C(F)(F)F)cc1)N1CCN(C2(C)CCN(C(=O)c3c(C)ncnc3C)CC2)C[C@H]1C,-1.16% (inactive)
27,COCCOC(=O)CC#N,8.86% (inactive)
28,CN(C)CCOC(c1ccc(Cl)cc1)c1ccccn1 (configuration not stated),-2.99% (inactive)
29,CCCCCCOC(=O)c1ccccc1O,-22.3% (inactive)
30,CCC(=O)/C=C/c1ccc(OC)cc1,-1.34% (inactive)

# Test: qHTS assay to identify small molecule agonists of the NFkB signaling pathway (AID 1159509; active = well fitted curve in the direction sought with a large enough effect in the signal ratio in the repeat runs, not every such curve was filed as active; the % refers to the signal ratio)
# Details: NFkB-bla ME-180 cells, beta-lactamase FRET ratio, 5 h; series mostly up to 61 µM; activation: at the top concentration
# Method in brief: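 After overnight attachment, reporter cells received test compounds, DMSO or positive controls and were incubated 5 hr at 37 C. FRET substrate was then added for 1.5 hr at room temperature before dual-emission fluorescence reading.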
row,Compound,activation
1,Cc1ccc(N)cc1[N+](=O)[O-],-0.338% [at 78.8 µM] (inactive)
2,C=CCOCC(O)CS(=O)(=O)O (configuration not stated),0.132% [at 78.8 µM] (inactive)
3,COc1cccc(OC)c1,-0.323% (inactive)
4,CCC(C(=O)NC(N)=O)c1ccccc1 (configuration not stated),-0.0642% (inactive)
5,CC(=O)NC(Cc1ccccc1)C(=O)O (configuration not stated),0.718% (inactive)
6,CC(C)[C@H](N)C(=O)OCCOCn1cnc2c(=O)[nH]c(N)nc21,0.605% (inactive)
7,CCCCc1ccc(N)cc1,-0.154% (inactive)
8,CCCCCCCCCCCCCCC,-0.124% (inactive)
9,CCCCCC[C@@H](CCC)C(=O)O,0.0334% (inactive)
10,O=C(O)Cc1cc(I)c(Oc2cc(I)c(O)c(I)c2)c(I)c1,2.34% (inactive)
11,C=C(C)C(=O)NCCC[N+](C)(C)C,0.0999% (inactive)
12,CC(=O)OC(C)(C)C,-0.511% (inactive)
13,C=C(C)C1CC=C(C)C(O)C1 (configuration not stated),-0.368% [at 78.8 µM] (inactive)
14,CCCCCCCCCCCCCCCCCCOCC(O)CO (configuration not stated),-0.167% (inactive)
15,O=C(O)/C=C/c1ccc(Cn2ccnc2)cc1,0.173% (inactive)
16,CC(=O)CCc1ccc(O)cc1,0.376% (inactive)

row,Compound,activation
1,C1CCCCCCCCCCC1,0.23% [at 28.5 µM] (inactive)
2,COC(=O)CCCCCCCCC(=O)OC,-0.138% [at 78.8 µM] (inactive)
3,OCC(O)[C@@H](O)[C@H](O)[C@H](O)CO[C@H]1O[C@H](CO)[C@@H](O)[C@H](O)[C@H]1O (some centres not stated),-0.868% (inactive)
4,CC(C)(C)C(=O)/C=C/c1ccc(Cl)cc1,-0.786% (inactive)
5,COC(=O)[C@H]1[C@H]2C[C@@H]3c4[nH]c5cc(OC)ccc5c4CCN3C[C@H]2C[C@@H](OC(=O)COc2ccc(OC)cc2)[C@@H]1OC,0.527% (inactive)
6,CCCCOCC(C)OCC(C)O (configuration not stated),-0.036% [at 78.8 µM] (inactive)
7,CC(C)(C)OC(=O)N1C[C@@H](F)C[C@H]1C(=O)O,0.0128% [at 78.8 µM] (inactive)
8,NC(=O)c1ncn([C@@H]2O[C@H](CO)[C@@H](O)[C@H]2O)c1N,0.381% (inactive)
9,CC(C)c1ccc2oc3nc(N)c(C(=O)O)cc3c(=O)c2c1,-0.413% (inactive)
10,C/C=C1\C(=O)C[C@H]2[C@@H]3CCC4=CC(=O)CC[C@]4(C)[C@H]3CC[C@]12C,-1.6% (inactive)
11,Cc1nc(-c2ccc(OCC(C)C)c(C#N)c2)sc1C(=O)O,-0.161% (inactive)
12,Fc1ccccc1-c1ccccc1,0.629% [at 78.8 µM] (inactive)
13,Nc1nc2c(ncn2CCC(CO)CO)c(=O)[nH]1,-0.489% (inactive)
14,CCCCCCCCN(C)CCCCCCCC,0.541% [at 78.8 µM] (inactive)
15,FC(F)(F)C(F)(F)C(F)(F)C(F)(F)C(F)(F)C(F)(F)C(F)(F)C(F)(F)C(F)(F)C(F)(F)F,-0.0985% [at 6.95 µM] (inactive)
16,CCC(=O)Nc1cccc(N)c1,0.284% (inactive)
